An excerpt weighted towards active compounds, which were near 3.6% of everything screened.
mHTT CaM bind – disrupts binding of mutant huntingtin to calmodulin; P42858; AlphaScreen His-mHTT/GST-CaM binding, luminescence; inhibition, % at 15 µM; 190,000 tested, 3.6% active
Pf apPOL block – Pf-apPOL DNA polymerase inhibition; 210,000 tested, 0.25% active; Recombinant Pf-apPOL, molecular beacon fluorescence, 1.5 h; inhibition, % at 10 µM
Each line names hits and unclear results; the compound was inactive in the other large screens. No stated cut-off is given here; in the data, active means inhibition above about 50%; inactive means the rest.

CC(=O)[C@@H]1[C@@H]2NC(=S)N[C@@]1(C)Oc1ccccc12	none (no result: Pf apPOL block)
CC1N=C(c2ccccc2)c2ccccc2N(CC(=O)NCc2ccco2)C1=O (centres undefined)	none
Cc1cc(C)n(C(=O)CN2C(=O)CN=C(c3ccccc3)c3cc(Br)ccc32)n1	mHTT CaM bind 64
O=C(CN1C(=O)CN=C(c2ccccc2)c2cc(Cl)ccc21)Nc1cccc(C(F)(F)F)c1	mHTT CaM bind 82
O=C1CN=C(c2ccccc2Br)c2cc(Cl)ccc2N1	none
O=C1NC(=O)C(=Cc2cccc(OCc3ccc(Cl)c(Cl)c3)c2)C(=O)N1	none
Cc1ccc(CN2CCN(Cc3ccccc3)CC2)cc1	none
Cc1c(C#N)c(N)n(CCCn2ccnc2)c1C	mHTT CaM bind 99 (no result: Pf apPOL block)
O=C(COc1cccc(Cl)c1)N1CCCN(C2CCN(Cc3ccccc3)C2=O)CC1 (centres undefined)	mHTT CaM bind 75
Cc1ccccc1-n1c(/C=C2\C(=O)Nc3ccc(Br)cc32)nc2ccccc2c1=O	none
COc1cc(/C=C(\C)[N+](=O)[O-])cc(Br)c1O	none
COCCN1CCC(N2CCCN(C(=O)COc3cccc(C)c3)CC2)C1=O (centres undefined)	none
O=S1(=O)c2ccccc2-c2ccccc21	none (no result: Pf apPOL block)
CCOc1ccc(/C=C/[N+](=O)[O-])cc1	none
Cc1c(C#N)c(N)n(CC2CCCO2)c1C (centres undefined)	none (no result: Pf apPOL block)
O=C1CC(=O)N(c2cccc(Cl)c2Cl)C(=O)N1	none
COc1ccc(OC)c(NP(=O)(Oc2ccccc2)Oc2ccccc2)c1	mHTT CaM bind 74
COc1cccc(C2NCCc3[nH]cnc32)c1 (centres undefined)	none
COc1ccc2c(c1)C1(CCN(C(=O)c3ccccc3F)C1)C(=O)N2C (centres undefined)	none
CC1N=C(c2ccccc2)c2ccccc2N(CC(=O)Nc2ccc(N(C)C)cc2)C1=O (centres undefined)	none
CN1CCN(C(CN)c2ccc3c(c2)OCO3)CC1 (centres undefined)	none
CCOc1cc(/C=C/[N+](=O)[O-])cc(Br)c1O	mHTT CaM bind 78
O=C(O)C1Nc2c(F)cccc2C2C(Cl)C(Sc3ccccc3[N+](=O)[O-])CC12 (centres undefined)	mHTT CaM bind 68
CCN(C(=O)CN1C(=O)C(C)N=C(c2ccccc2)c2ccccc21)c1cccc(C)c1 (centres undefined)	none
COc1cc(/C=C/[N+](=O)[O-])cc(Br)c1O	mHTT CaM bind 52
Cc1ccc(C2=NCC(=O)Nc3ccc(Br)cc32)cc1	mHTT CaM bind 97
Cc1cccc(N2C=C(C#N)S(=O)(=O)c3cc(F)ccc32)c1	none
CCC1(C)CC(CCNCc2ccccc2)(c2ccccc2OC)CCO1 (centres undefined)	none
Cc1ccccc1-n1c(/C=C2\C(=O)N(C)c3ccccc32)nc2ccccc2c1=O	mHTT CaM bind 65
O=C(c1cc(=O)c2ccccc2o1)N1CC2CC(C1)c1cccc(=O)n1C2 (centres undefined)	none
COc1ccccc1C=CC=C1Oc2cc(OC(=O)N(C)C)ccc2C1=O	none
O=c1[nH]c(=S)[nH]c(O)c1C=C1C=CC=N1	Pf apPOL block 89 (no result: mHTT CaM bind)
CC12CN3CC(C)(CN(C1)C3c1ccccn1)C2O (centres undefined)	mHTT CaM bind 100
COc1ccc2c(c1)C1(CCN(S(=O)(=O)c3cc(F)cc(F)c3)C1)C(=O)N2C (centres undefined)	none
O=P(Nc1ccccc1I)(Oc1ccccc1)Oc1ccccc1	none
O=C(CN1C(=O)CN=C(c2ccccc2)c2cc(Cl)ccc21)NCc1cccc(Cl)c1	mHTT CaM bind 91
N/C(=N\[N+](=O)[O-])Nc1ccc(NC(=O)c2ccc(Cl)cc2)cc1	none
CC12CN3CC(C)(CN(C1)C3c1cccs1)C2=O (centres undefined)	none
Nc1nc2ccccc2c(-c2cccc3ccccc23)c1CN1CC1	mHTT CaM bind 98 (no result: Pf apPOL block)
Nc1ccc(S(=O)(=O)O)cc1 (tested in a mixture with another compound)	none (no result: Pf apPOL block)
O=c1ccsn1-c1cccc(Cl)c1F	Pf apPOL block 93 (no result: mHTT CaM bind)
COc1ccc2c(c1)C1(CCN(S(=O)(=O)c3cc(OC)ccc3OC)C1)C(=O)N2C (centres undefined)	none
O=C1OC(c2cncc(Br)c2)=N/C1=C\c1ccc(F)cc1	none
Clc1ccc(C2CC(c3cccnc3)Nc3nnnn32)cc1 (centres undefined)	none

Source: PubChem BioAssay (University of Kansas High Throughput Screening Laboratory)
